From PubChem BioAssay AID1159580 (chemical genetic matrix, 2015)
Among all 5,500 compounds or so, about 2,000 (36%) were called active. About 18% were inconclusive and are not listed. Rule as the data show it: active = normalized growth mostly below about 0.91 (no sharp cut-off); inconclusive = no clear call, values can overlap the other calls; inactive = mostly above about 0.92. This is one part of the list.

Assay: chemical genetic growth profiling, strain panel (AID 1159580);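 also: tested at 20 µM; growth read once vehicle control cultures reached saturation at 30 °C; 1 = growth at the plate median or of vehicle wells; lower values mean less growth of the strain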
Conditions: growth OD
[1] = S. cerevisiae deletion strains, locus YAR019C, strain CDC15, active compounds read low
[2] = S. cerevisiae deletion strains, locus YBL105C, strain PKC1, active compounds read low
[3] = S. cerevisiae deletion strains, locus YBR135W, strain CKS1, active compounds read low
[4] = S. cerevisiae deletion strains, locus YBR136W, strain MEC1, active compounds read low
[5] = S. cerevisiae deletion strains, locus YBR160W, strain CDC28, active compounds read low
[6] = S. cerevisiae deletion strains, locus YDL017W, strain CDC7, active compounds read low
[7] = S. cerevisiae deletion strains, locus YDL028C, strain MPS1, active compounds read low
[8] = S. cerevisiae deletion strains, locus YDL101C, strain DUN1, active compounds read low
[9] = S. cerevisiae deletion strains, locus YDL108W, strain KIN28, active compounds read low
[10] = S. cerevisiae deletion strains, locus YDL132W, strain cdc53, active compounds read low
[11] = S. cerevisiae deletion strains, locus YDL214C, strain PRR2, active compounds read low
[12] = S. cerevisiae deletion strains, locus YDR052C, strain DBF4, active compounds read low
[13] = S. cerevisiae deletion strains, locus YDR054C, strain cdc34, active compounds read low
[14] = S. cerevisiae deletion strains, locus YDR226W, strain ADK1, active compounds read low
[15] = S. cerevisiae deletion strains, locus YDR477W, strain SNF1, active compounds read low
[16] = S. cerevisiae deletion strains, locus YER123W, strain YCK3, active compounds read low
[17] = S. cerevisiae deletion strains, locus YER133W, strain GLC7, active compounds read low
[18] = S. cerevisiae deletion strains, locus YFL009W, strain cdc4, active compounds read low
[19] = S. cerevisiae deletion strains, locus YFL029C, strain CAK1, active compounds read low
[20] = S. cerevisiae deletion strains, locus YFR003C, strain YPI1, active compounds read low
[21] = S. cerevisiae deletion strains, locus YFR019W, strain FAB1, active compounds read low
[22] = S. cerevisiae deletion strains, locus YFR028C, strain CDC14, active compounds read low
[23] = S. cerevisiae deletion strains, locus YGR040W, strain KSS1, active compounds read low
[24] = S. cerevisiae deletion strains, locus YGR052W, strain FMP48, active compounds read low
[25] = S. cerevisiae deletion strains, locus YGR092W, strain DBF2, active compounds read low
[26] = S. cerevisiae deletion strains, locus YHR030C, strain SLT2, active compounds read low
[27] = S. cerevisiae deletion strains, locus YHR079C, strain IRE1, active compounds read low
[28] = S. cerevisiae deletion strains, locus YHR082C, strain KSP1, active compounds read low
[29] = S. cerevisiae deletion strains, locus YHR205W, strain SCH9, active compounds read low
[30] = S. cerevisiae deletion strains, locus YIL147C, strain SLN1, active compounds read low
[31] = S. cerevisiae deletion strains, locus YJL095W, strain BCK1, active compounds read low
[32] = S. cerevisiae deletion strains, locus YJL128C, strain PBS2, active compounds read low
[33] = S. cerevisiae deletion strains, locus YJL157C, strain FAR1, active compounds read low
[34] = S. cerevisiae deletion strains, locus YJR016C, strain ILV3, active compounds read low
[35] = S. cerevisiae deletion strains, locus YJR066W, strain TOR1 (second series), active compounds read low
[36] = S. cerevisiae deletion strains, locus YJR066W, strain TOR1, active compounds read low
[37] = S. cerevisiae deletion strains, locus YKL048C, strain ELM1, active compounds read low
[38] = S. cerevisiae deletion strains, locus YKL067W, strain YNK1, active compounds read low
[39] = S. cerevisiae deletion strains, locus YKL101W, strain HSL1, active compounds read low
[40] = S. cerevisiae deletion strains, locus YKL193C, strain SDS22, active compounds read low
[41] = S. cerevisiae deletion strains, locus YKL203C, strain TOR2, active compounds read low
[42] = S. cerevisiae deletion strains, locus YLR113W, strain HOG1, active compounds read low
[43] = S. cerevisiae deletion strains, locus YLR133W, strain CKI1, active compounds read low
[44] = S. cerevisiae deletion strains, locus YLR403W, strain SFP1, active compounds read low
[45] = S. cerevisiae deletion strains, locus YML070W, strain DAK1, active compounds read low
[46] = S. cerevisiae deletion strains, locus YMR001C, strain CDC5, active compounds read low
[47] = S. cerevisiae deletion strains, locus YMR205C, strain PFK2 (second series), active compounds read low
[48] = S. cerevisiae deletion strains, locus YMR277W, strain FCP1, active compounds read low
[49] = S. cerevisiae deletion strains, locus YNL006W, strain LST8, active compounds read low
[50] = S. cerevisiae deletion strains, locus YNL020C, strain ARK1, active compounds read low
[51] = S. cerevisiae deletion strains, locus YNL161W, strain CBK1, active compounds read low
[52] = S. cerevisiae deletion strains, locus YNL183C, strain NPR1, active compounds read low
[53] = S. cerevisiae deletion strains, locus YNL207W, strain RIO2, active compounds read low
[54] = S. cerevisiae deletion strains, locus YNL222W, strain SSU72, active compounds read low
[55] = S. cerevisiae deletion strains, locus YNL307C, strain MCK1 (second series), active compounds read low
[56] = S. cerevisiae deletion strains, locus YOL078W, strain AVO1, active compounds read low
[57] = S. cerevisiae deletion strains, locus YOL136C, strain PFK27, active compounds read low
[58] = S. cerevisiae deletion strains, locus YOR061W, strain CKA2, active compounds read low
[59] = S. cerevisiae deletion strains, locus YOR119C, strain RIO1, active compounds read low
[60] = S. cerevisiae deletion strains, locus YOR231W, strain MKK1, active compounds read low
[61] = S. cerevisiae deletion strains, locus YOR329C, strain SCD5, active compounds read low
[62] = S. cerevisiae deletion strains, locus YPL031C, strain PHO85, active compounds read low
[63] = S. cerevisiae deletion strains, locus YPL153C, strain RAD53, active compounds read low
[64] = S. cerevisiae deletion strains, locus YPL204W, strain HRR25, active compounds read low
[65] = S. cerevisiae deletion strains, locus YPL209C, strain IPL1, active compounds read low
[66] = S. cerevisiae deletion strains, locus YPL256C, strain CLN2, active compounds read low
[67] = S. cerevisiae deletion strains, locus YPR025C, strain CCL1, active compounds read low
[68] = S. cerevisiae deletion strains, locus YPR106W, strain ISR1, active compounds read low
[69] = S. cerevisiae deletion strains, locus YPR111W, strain DBF20, active compounds read low
[70] = S. cerevisiae deletion strains, strain NNK1, active compounds read low
[71] = S. cerevisiae deletion strains, strain TSCII, active compounds read low

Measured: normalized growth

FC(F)(F)c1cccc(NNC(=S)Nc2ccccc2)c1
active: [26] 0.754 | [42] 0.764 | [66] 0.848
inactive: [1] 0.996 | [2] 1 | [3] 1 | [4] 0.999 | [5] 0.997 | [6] 0.998 | [7] 1 | [8] 0.994 | [9] 1.01 | [10] 0.99 | [11] 0.951 | [12] 0.998 | [13] 0.989 | [14] 0.999 | [15] 0.882 | [16] 0.912 | [17] 0.975 | [18] 1 | [19] 1 | [20] 1.01 | [21] 0.974 | [22] 1 | [23] 0.897 | [24] 0.957 | [25] 0.807 | [27] 0.848 | [28] 0.876 | [29] 0.877 | [30] 0.998 | [31] 0.856 | [32] 0.986 | [33] 0.945 | [34] 0.996 | [35] 0.812 | [36] 0.861 | [37] 0.948 | [38] 0.937 | [39] 0.907 | [40] 1 | [41] 0.968 | [43] 0.946 | [44] 0.929 | [45] 0.947 | [46] 1.01 | [47] 0.971 | [48] 0.994 | [49] 1 | [50] 0.925 | [51] 0.997 | [52] 0.874 | [53] 0.998 | [54] 0.999 | [55] 0.825 | [56] 0.995 | [57] 0.938 | [58] 0.856 | [59] 0.993 | [60] 0.882 | [61] 0.996 | [62] 0.894 | [63] 0.919 | [64] 0.89 | [65] 0.997 | [67] 1 | [68] 1.01 | [69] 1 | [70] 0.995 | [71] 1

Fc1cccc(F)c1NC(=S)Nc1cc(C(F)(F)F)cc(C(F)(F)F)c1
active: [42] 0.742 | [66] 0.829
inactive: [1] 0.979 | [2] 0.979 | [3] 0.981 | [4] 0.982 | [5] 0.982 | [6] 0.992 | [7] 0.975 | [8] 0.991 | [9] 0.984 | [10] 0.979 | [11] 0.907 | [12] 0.987 | [13] 0.978 | [14] 0.986 | [15] 0.948 | [16] 0.907 | [17] 0.933 | [18] 0.976 | [19] 0.976 | [20] 0.981 | [21] 0.98 | [22] 0.977 | [23] 0.954 | [24] 0.933 | [25] 0.967 | [26] 0.981 | [27] 0.85 | [28] 1.01 | [29] 0.87 | [30] 0.981 | [31] 0.862 | [32] 0.919 | [33] 0.923 | [34] 0.979 | [35] 0.931 | [36] 1.06 | [37] 0.934 | [38] 0.931 | [39] 0.91 | [40] 0.977 | [41] 1.02 | [43] 0.948 | [44] 0.974 | [45] 0.907 | [46] 0.981 | [47] 0.95 | [48] 0.975 | [49] 0.977 | [50] 0.932 | [51] 0.98 | [52] 0.98 | [53] 0.985 | [54] 0.979 | [55] 0.918 | [56] 0.977 | [57] 0.928 | [58] 0.953 | [59] 0.997 | [60] 0.91 | [61] 0.986 | [62] 0.942 | [63] 0.939 | [64] 0.936 | [65] 0.991 | [67] 0.982 | [68] 0.981 | [69] 0.972 | [70] 0.974 | [71] 0.98

COc1ccc(CCNC(=S)Nc2cccc(C(F)(F)F)c2)cc1OC
inactive: S. cerevisiae deletion strains, locus YAL013W, strain DEP1, active compounds read low 0.997 | S. cerevisiae deletion strains, locus YBR229C, strain ROT2, active compounds read low 0.995 | [8] 0.999 | S. cerevisiae deletion strains, locus YDR150W, strain NUM1, active compounds read low 0.957 | S. cerevisiae deletion strains, locus YEL061C, strain CIN8, active compounds read low 1.02 | S. cerevisiae deletion strains, locus YGR078C, strain PAC10, active compounds read low 0.971 | [26] 0.9 | S. cerevisiae deletion strains, locus YHR087W, strain rtc3, active compounds read low 1.03 | S. cerevisiae deletion strains, locus YJL187C, strain SWE1, active compounds read low 1.01 | S. cerevisiae deletion strains, locus YJR043C, strain POL32, active compounds read low 0.968 | S. cerevisiae deletion strains, locus YJR075W, strain HOC1, active compounds read low 0.981 | S. cerevisiae deletion strains, locus YLR039C, strain RIC1, active compounds read low 0.837 | S. cerevisiae deletion strains, locus YLR058C, strain SHM2 (second series), active compounds read low 1.01 | S. cerevisiae deletion strains, locus YLR085C, strain ARP6, active compounds read low 0.962 | S. cerevisiae deletion strains, locus YLR262C, strain YPT6, active compounds read low 0.831 | S. cerevisiae deletion strains, locus YML094W, strain GIM5, active compounds read low 0.968 | S. cerevisiae deletion strains, locus YMR219W, strain ESC1, active compounds read low 1 | S. cerevisiae deletion strains, locus YMR263W, strain SAP30, active compounds read low 0.981 | S. cerevisiae deletion strains, locus YNL128W, strain TEP1, active compounds read low 0.987 | S. cerevisiae deletion strains, locus YNL153C, strain GIM3, active compounds read low 0.969 | S. cerevisiae deletion strains, locus YNL298W, strain CLA4 (second series), active compounds read low 1 | S. cerevisiae deletion strains, locus YNL322C, strain KRE1, active compounds read low 0.996 | S. cerevisiae deletion strains, locus YNR030W, strain Alg12, active compounds read low 1 | S. cerevisiae deletion strains, locus YOL006C, strain TOP1, active compounds read low 0.964 | S. cerevisiae deletion strains, locus YPL055C, strain LGE1, active compounds read low 1 | S. cerevisiae deletion strains, locus YPL241C, strain CIN2, active compounds read low 0.969 | S. cerevisiae deletion strains, locus YPR135W, strain CTF4, active compounds read low 0.895 | S. cerevisiae strains, strain wild type, active compounds read low 0.982
